HPGD inh = qHTS Assay for Inhibitors of HPGD (15-Hydroxyprostaglandin Dehydrogenase). purified HPGD, NADH fluorescence kinetic, PGE2 substrate. AID 894, 2007. Potency, µM, hits mostly inhibitors. 4.3% of 150,000 active
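20 nM HPGD preincubated 15 min at room temperature with compound in 50 mM Tris-HCl pH 8, 0.01% Tween 20. Started with 1 mM NAD+ and 30 uM prostaglandin E2; NADH fluorescence (360/450 nm) read 5 times over 30-s intervals, last minus first.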
IMPase inh = qHTS Assay for Identifying the Cell-Membrane Permeable IMPase Inhibitors; Inositol monophosphatase 1 (Rattus norvegicus), P97697; CHO-M1 cells, IP1 accumulation, HTRF TR-FRET ratio; inhibition (IP1 accumulation), % at 46.1 µM; 120,000 tested, under 10 active; active = well fitted curve in the direction sought with a large enough effect in the signal ratio, not every such curve was filed as active; inconclusive = small, poorly fitted or top-dose-only effect, or a change in a side signal; inactive = no such curve, though single readings can be large or run the other way; the % refers to the signal ratio;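 note: cells stimulated with carbachol in lithium chloride buffer; higher means more IMPase inhibition seen as more IP1 and lower FRET ratio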
Target sequence (P97697 whole entry, looked up): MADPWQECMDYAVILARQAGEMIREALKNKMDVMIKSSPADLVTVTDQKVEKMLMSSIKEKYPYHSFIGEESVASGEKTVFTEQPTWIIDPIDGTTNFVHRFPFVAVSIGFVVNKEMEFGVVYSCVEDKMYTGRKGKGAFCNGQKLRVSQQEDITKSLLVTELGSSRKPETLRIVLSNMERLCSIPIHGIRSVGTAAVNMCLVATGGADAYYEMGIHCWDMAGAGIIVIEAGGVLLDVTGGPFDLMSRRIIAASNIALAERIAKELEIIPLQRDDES
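Carbachol-driven Gq signalling in CHO-M1 cells (2000/well) generates IP1. Compounds that block IMPase raise IP1 and so reduce the FRET signal from Eu-anti-IP1 and d2-IP1 after a 10 min room-temperature lysis.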
ALDH1A1 block = qHTS Assay for Inhibitors of Aldehyde Dehydrogenase 1 (ALDH1A1); Purified ALDH1A1, NADH fluorescence, propionaldehyde substrate; Aldehyde dehydrogenase 1A1 (Homo sapiens), P00352; Potency, µM (doses to about 75.3 µM), actives largely listed as inhibitors; 7.3% of 220,000 active
A number is an active result; 0 = inactive; ? = inconclusive; - = no result given; [ ] = remark or other dose. Sampled rows, rich in hits. Any-hit rate of the full collection: about 9%. Unless noted, calls come from the whole dose curve; as a rule, active = well fitted inhibition curve with a large enough effect (not every such curve was filed as active); inconclusive = small, poorly fitted or top-dose-only effect, or another doubt; inactive = no such curve, though single readings can be large or run the other way.

SMILES	HPGD inh	IMPase inh	ALDH1A1 block
Cc1ccc2cc(C#N)c(SCc3nnc(-c4ccccc4[N+](=O)[O-])o3)nc2c1	?	0	0
CCOCc1nnc(NC(=O)c2cc(Cl)ccc2OC)s1	14µM	0	?
CC(C)(C)c1ccc(C(=O)CC(=O)c2cc(Cl)ccc2O)cc1	0	?	0
CC1CCCN(C(=O)C2CCN(CCCc3ccccc3)CC2)C1 (stereo not drawn)	0	0	0
CCOC(=O)c1ccc(NC(=O)Cn2cc(C(=O)C3CC3)c3ccccc32)cc1	-	0	-
CN1CCN(C(=O)/C(=C/c2cccs2)NC(=O)c2ccco2)CC1	-	-	0
O=C(Nc1ccccc1)N1CCCC(CNS(=O)(=O)Cc2ccccc2)C1 (stereo not drawn)	-	-	0
CCCN(CCC)C(=S)NC(=O)c1ccc(-c2ccccc2)cc1	0	0	?
CN(C(=O)COC(=O)c1ccc(Cl)nc1)C1CCS(=O)(=O)C1 (stereo not drawn)	-	-	0
CC(=O)C1=C(C)NC(SCC(=O)c2ccc(Cl)cc2)=C(C#N)C1CC(C)C (stereo not drawn)	0	?	14µM
O=C(c1ccccc1)N1CCN(c2ccc(Cl)cc2)CC1	0	0	14.1µM
COc1ncnc2c1NC1=C(S2)C(=NCCC(=O)O)CC(C)(C)C1	-	0	5.01µM
Cc1ccccc1NC(=O)CN1C(=O)S/C(=C\c2cccn2-c2cccc(C(=O)O)c2)C1=O	28µM	0	?
O=C(CSc1nc2ccc(Cl)cc2[nH]1)N1CCN(C(=O)c2ccco2)CC1	0	0	22µM
Fc1ccc(OCCCCN2CCOCC2)cc1	-	-	0
COc1ccc(-c2cc(C(F)(F)F)n3nc(C(=O)O)cc3n2)cc1OC	0	0	0
Cn1nc(C(=O)Nc2sc3c(c2C#N)CCCC3)ccc1=O	-	-	2.24µM
O=C(O)C1CC=CCC1C(=O)Nc1ccc2c(c1)OCCO2 (stereo not drawn)	0	0	?
O=S(=O)(c1ccccc1)N1CCC2(CC1)CN(Cc1ccccc1)C2	0	-	0
CCN(CC)S(=O)(=O)c1ccc(S(=O)(=O)Nc2cc3c(cc2C(C)=O)OCO3)cc1	-	0	3.2µM
COc1ccc(C(=O)Nc2nccs2)cc1OC	0	0	0
CCn1c(=O)c2c(nc3n2CCCN3CCc2ccccc2)n(C)c1=O	0	0	0
O=C(Cn1c(C(F)(F)F)nc2ccccc21)c1ccc(F)cc1	0	0	0
Nc1nonc1C(=O)NCCNS(=O)(=O)c1ccc(F)cc1	0	0	0
CC(C)CO/N=C1/C[C@@H](O)[C@@H](O)[C@@H]2[C@@H]3C(=O)N(Cc4ccccc4)C(=O)[C@H]3CC[C@H]12	-	-	0[13.5 µM]
SMILES	HPGD inh	IMPase inh	ALDH1A1 block
O=C1CC(N2CCCCC2)C(=O)N1c1ccccc1 (stereo not drawn)	0	0	?
FC(F)Oc1ccc(/C=N/c2c(-c3ccc(OC(F)F)cc3)nc3n2CCS3)cc1	?	0	3.55µM
O=C1c2cccc3cc(Br)cc(c23)C(=O)N1Nc1ccc(Br)cc1	0	-	0
Cc1ccccc1-c1ncc(CN2CCN(C3CCCCC3)C(CCO)C2)cn1 (stereo not drawn)	-	-	0
CN(Cc1ccco1)S(=O)(=O)c1ccc2c(c1)CCN2C(=O)CCC(=O)O	14µM	-	0
COC(=O)CCCNC(=O)c1ccccn1	-	-	0
O=C(c1cc2c(s1)CCCC2)n1cccn1	15.8µM	0	?
NC(=O)c1c(NC(=O)c2ccco2)sc2c1CCC2	?	0	?
COc1cccc(OCCCn2c(-c3ccc(Cl)cc3)nc3ccccc3c2=O)c1	-	0	-
O=C(N/N=C\c1ccc(-c2ccccc2[N+](=O)[O-])o1)C1COc2ccccc2O1 (stereo not drawn)	0	0	?
O=C(N=Nc1c(O)[nH]c2ccccc12)c1cc(NS(=O)(=O)c2cccs2)cc(NS(=O)(=O)c2cccs2)c1	-	-	0
N=C1C(c2nc3ccccc3s2)=C(O)CN1Cc1ccco1	?	0	22µM
c1coc(-c2nnc3n2C2(CCCC2)Cc2ccccc2-3)c1	0	0	0
COc1cc(C(=O)NCC(=O)OCC(=O)N2CCc3ccccc32)cc(OC)c1OC	-	-	0
Cc1ccc(NC(=O)c2cc(N3C(=O)C4CC=CCC4C3=O)ccc2N2CCOCC2)cc1Cl (stereo not drawn)	0	0	28.2µM
Cc1c(O)ccc2c1OCO2	-	-	0[13.5 µM]
Cc1ccc(C(=O)NC(N(C)C)C(Cl)(Cl)Cl)cc1 (stereo not drawn)	-	-	0
CC1CCN(S(=O)(=O)c2ccc3c(c2)c(=O)c(C(=O)NCc2ccccc2Cl)cn3C)CC1	0	-	?
O=C(NCc1cccnc1)C1CC(c2ccc(F)cc2)=NO1 (stereo not drawn)	0	0	0
Cc1sc(NC(=O)c2ccc(F)cc2)c(CN2CCCCCC2)c1C	0	-	10µM
COc1ccc(Cn2c(=O)[nH]c3cc(C(=O)NCCc4ccc(S(N)(=O)=O)cc4)ccc3c2=O)cc1	-	-	0

Bioassay records deposited in PubChem by National Center for Advancing Translational Sciences (NCATS).
